In the supplement of paper PMC11732987, “Enantioselective OTUD7B fragment discovery through chemoproteomics screening and high-throughput optimisation” (Communications Chemistry, 2025):

Legend:
Experiment in all cases: log2 ratio of Biotin-Ahx-Ub-VS probe labelling (fragment/DMSO); higher = less target engagement (more negative = stronger competition), active = hit call of the paper (q ≤ 0.05, log2 ratio ≤ -1)
Settings in all cases: compound concentration: 200 uM; treatment time: 3 h
USP42 = molecular target: T1, USP42 (UniProt Q9H9J4)
T1 sequence (whole entry): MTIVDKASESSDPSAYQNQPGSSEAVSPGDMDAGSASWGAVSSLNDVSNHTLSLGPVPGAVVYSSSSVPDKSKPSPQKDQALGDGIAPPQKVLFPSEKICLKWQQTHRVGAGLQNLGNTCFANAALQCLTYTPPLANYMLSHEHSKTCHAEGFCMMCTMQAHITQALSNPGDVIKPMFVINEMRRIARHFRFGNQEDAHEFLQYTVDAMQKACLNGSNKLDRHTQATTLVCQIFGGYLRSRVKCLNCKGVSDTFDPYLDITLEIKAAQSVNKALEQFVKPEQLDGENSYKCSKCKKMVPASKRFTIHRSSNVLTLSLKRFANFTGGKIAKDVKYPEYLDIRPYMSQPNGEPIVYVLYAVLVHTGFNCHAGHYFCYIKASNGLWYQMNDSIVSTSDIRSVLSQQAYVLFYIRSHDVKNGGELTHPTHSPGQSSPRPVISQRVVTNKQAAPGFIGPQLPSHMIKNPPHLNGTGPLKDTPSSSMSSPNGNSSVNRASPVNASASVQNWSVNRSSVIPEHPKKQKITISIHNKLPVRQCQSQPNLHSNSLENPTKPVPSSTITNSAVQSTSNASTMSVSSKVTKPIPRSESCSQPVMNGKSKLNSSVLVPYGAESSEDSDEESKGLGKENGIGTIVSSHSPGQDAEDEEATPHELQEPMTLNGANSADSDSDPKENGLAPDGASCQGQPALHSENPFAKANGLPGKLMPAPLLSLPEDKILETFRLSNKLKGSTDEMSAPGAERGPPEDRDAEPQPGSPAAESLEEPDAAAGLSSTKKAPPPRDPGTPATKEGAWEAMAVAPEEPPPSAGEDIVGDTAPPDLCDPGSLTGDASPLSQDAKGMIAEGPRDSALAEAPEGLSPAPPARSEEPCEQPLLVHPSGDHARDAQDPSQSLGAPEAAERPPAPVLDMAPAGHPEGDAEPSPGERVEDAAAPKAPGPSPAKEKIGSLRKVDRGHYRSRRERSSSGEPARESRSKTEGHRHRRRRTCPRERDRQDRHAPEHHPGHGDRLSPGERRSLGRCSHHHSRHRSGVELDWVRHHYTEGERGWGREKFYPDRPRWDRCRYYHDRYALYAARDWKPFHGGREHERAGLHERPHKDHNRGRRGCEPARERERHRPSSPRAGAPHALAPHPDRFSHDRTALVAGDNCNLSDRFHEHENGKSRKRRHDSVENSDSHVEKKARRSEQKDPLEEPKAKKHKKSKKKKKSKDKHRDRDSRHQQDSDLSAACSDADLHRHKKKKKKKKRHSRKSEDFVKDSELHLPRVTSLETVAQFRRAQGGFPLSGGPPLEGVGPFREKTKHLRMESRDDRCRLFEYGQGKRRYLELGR
How it was run: (§1)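 Triplicate samples of HEK293T lysate, 495 µg each, received fragment at 200 µM or vehicle for 3 h, followed by Biotin-Ahx-Ub-VS (0.5 µM final) for 1 h. After NeutrAvidin enrichment of labelled DUBs and LysC/trypsin digestion, peptides were run by diaPASEF LC-MS/MS. The values are average log2 fragment/vehicle ratios from global-median-normalised Spectronaut label-free quantities, tested by unpaired t-test on proteins having ≥2 unique peptides.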

USP46 = USP46 (UniProt P62068)
Sequence of USP46 (P62068 whole entry): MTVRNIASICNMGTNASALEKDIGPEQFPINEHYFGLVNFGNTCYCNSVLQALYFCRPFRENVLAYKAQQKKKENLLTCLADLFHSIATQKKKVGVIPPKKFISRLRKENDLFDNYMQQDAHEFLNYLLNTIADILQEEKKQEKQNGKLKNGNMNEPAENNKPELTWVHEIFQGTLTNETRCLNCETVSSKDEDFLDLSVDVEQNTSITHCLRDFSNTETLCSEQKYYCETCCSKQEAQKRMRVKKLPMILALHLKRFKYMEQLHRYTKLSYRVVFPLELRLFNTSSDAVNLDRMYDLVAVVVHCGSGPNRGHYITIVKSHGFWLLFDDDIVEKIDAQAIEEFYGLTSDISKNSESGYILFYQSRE
How it was run: as §1

USP47 = molecular target: T2, USP47 (UniProt Q96K76)
T2 sequence (whole entry): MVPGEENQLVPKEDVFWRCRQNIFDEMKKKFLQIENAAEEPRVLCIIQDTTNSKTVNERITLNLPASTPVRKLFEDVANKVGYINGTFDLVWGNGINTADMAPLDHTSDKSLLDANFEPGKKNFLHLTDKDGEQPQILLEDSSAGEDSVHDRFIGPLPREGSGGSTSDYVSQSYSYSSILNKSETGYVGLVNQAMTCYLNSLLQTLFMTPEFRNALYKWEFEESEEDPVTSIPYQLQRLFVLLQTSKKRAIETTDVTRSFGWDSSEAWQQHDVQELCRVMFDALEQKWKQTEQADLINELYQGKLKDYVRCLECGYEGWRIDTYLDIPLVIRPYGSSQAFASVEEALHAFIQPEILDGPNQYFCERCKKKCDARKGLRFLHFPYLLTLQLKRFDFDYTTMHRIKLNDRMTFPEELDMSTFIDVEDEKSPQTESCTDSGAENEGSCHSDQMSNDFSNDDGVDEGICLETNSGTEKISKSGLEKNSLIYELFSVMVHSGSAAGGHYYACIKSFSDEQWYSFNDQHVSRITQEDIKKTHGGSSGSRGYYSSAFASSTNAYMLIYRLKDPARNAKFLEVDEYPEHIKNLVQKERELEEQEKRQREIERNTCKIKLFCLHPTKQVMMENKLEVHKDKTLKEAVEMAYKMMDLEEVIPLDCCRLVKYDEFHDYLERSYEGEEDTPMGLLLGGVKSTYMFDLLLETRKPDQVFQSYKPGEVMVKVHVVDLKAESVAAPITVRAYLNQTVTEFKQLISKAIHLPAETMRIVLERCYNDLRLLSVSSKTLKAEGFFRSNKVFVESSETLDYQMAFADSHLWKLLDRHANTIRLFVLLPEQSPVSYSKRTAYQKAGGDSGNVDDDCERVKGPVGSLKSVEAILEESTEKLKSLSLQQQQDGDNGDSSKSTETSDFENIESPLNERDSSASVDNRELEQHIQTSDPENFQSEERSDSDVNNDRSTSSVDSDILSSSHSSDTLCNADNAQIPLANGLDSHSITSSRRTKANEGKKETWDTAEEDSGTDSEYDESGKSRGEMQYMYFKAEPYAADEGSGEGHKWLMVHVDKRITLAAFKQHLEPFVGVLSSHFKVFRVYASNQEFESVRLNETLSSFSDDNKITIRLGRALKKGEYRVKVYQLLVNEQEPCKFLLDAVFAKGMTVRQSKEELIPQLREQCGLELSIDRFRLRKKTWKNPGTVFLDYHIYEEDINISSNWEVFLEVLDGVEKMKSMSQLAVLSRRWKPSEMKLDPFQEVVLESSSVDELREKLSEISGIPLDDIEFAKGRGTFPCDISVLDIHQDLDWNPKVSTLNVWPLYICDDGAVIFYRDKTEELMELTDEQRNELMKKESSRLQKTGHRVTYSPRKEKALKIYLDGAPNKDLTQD
How it was run: as §1

USP48 = molecular target: T3, USP48 (UniProt Q86UV5)
T3 sequence (whole entry): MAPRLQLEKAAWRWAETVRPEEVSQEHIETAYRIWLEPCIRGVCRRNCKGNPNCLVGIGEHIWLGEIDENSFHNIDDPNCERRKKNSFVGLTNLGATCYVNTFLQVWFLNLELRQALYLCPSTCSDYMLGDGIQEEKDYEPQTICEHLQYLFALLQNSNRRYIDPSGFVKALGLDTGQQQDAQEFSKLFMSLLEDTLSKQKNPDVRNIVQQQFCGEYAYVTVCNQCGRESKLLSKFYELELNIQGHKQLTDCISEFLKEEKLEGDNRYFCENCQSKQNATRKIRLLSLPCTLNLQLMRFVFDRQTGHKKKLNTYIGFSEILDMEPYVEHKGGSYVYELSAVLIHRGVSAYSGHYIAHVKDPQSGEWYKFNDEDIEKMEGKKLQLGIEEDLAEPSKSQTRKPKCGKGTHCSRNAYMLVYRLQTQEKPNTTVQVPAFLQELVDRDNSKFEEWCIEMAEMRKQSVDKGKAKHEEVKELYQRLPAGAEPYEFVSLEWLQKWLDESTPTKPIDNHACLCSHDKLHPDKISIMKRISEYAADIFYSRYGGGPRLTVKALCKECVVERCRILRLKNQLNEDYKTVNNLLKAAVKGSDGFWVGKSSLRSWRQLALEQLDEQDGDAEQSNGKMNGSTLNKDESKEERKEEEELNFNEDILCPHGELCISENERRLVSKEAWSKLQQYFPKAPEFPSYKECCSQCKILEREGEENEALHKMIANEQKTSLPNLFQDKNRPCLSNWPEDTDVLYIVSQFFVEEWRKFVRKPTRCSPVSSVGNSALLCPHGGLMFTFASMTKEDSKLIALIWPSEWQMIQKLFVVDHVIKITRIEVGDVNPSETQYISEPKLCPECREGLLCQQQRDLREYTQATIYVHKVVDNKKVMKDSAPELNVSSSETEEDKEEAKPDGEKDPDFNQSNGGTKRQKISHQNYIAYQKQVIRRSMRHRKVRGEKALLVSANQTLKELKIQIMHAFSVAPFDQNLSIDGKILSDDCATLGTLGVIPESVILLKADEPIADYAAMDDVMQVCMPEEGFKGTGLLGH
How it was run: as §1

USP5 = molecular target: T4, USP5 (UniProt P45974)
T4 sequence (whole entry): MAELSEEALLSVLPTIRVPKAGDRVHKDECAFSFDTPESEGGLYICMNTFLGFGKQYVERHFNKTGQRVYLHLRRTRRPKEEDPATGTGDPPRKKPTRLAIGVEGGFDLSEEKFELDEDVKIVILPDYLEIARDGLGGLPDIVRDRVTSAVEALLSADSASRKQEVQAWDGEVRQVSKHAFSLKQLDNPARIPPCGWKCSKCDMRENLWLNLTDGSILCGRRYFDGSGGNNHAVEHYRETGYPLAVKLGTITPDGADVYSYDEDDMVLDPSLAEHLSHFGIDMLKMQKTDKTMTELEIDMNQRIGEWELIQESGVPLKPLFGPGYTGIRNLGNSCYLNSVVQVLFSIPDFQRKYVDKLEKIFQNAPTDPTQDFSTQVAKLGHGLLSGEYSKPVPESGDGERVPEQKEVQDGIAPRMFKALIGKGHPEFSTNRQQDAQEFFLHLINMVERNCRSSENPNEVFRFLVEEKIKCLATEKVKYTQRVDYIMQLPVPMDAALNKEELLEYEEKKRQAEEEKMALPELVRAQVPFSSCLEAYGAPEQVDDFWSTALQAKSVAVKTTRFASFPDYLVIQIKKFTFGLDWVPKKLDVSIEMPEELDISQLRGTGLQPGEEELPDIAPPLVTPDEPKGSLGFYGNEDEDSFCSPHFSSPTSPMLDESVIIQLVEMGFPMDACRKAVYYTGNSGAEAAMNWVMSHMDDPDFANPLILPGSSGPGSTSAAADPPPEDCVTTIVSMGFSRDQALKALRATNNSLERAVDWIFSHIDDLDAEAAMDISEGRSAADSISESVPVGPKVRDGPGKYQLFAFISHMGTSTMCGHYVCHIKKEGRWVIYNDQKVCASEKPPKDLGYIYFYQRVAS
How it was run: as §1

USP54 = USP54 (UniProt Q70EL1)
Sequence of USP54 (Q70EL1 whole entry): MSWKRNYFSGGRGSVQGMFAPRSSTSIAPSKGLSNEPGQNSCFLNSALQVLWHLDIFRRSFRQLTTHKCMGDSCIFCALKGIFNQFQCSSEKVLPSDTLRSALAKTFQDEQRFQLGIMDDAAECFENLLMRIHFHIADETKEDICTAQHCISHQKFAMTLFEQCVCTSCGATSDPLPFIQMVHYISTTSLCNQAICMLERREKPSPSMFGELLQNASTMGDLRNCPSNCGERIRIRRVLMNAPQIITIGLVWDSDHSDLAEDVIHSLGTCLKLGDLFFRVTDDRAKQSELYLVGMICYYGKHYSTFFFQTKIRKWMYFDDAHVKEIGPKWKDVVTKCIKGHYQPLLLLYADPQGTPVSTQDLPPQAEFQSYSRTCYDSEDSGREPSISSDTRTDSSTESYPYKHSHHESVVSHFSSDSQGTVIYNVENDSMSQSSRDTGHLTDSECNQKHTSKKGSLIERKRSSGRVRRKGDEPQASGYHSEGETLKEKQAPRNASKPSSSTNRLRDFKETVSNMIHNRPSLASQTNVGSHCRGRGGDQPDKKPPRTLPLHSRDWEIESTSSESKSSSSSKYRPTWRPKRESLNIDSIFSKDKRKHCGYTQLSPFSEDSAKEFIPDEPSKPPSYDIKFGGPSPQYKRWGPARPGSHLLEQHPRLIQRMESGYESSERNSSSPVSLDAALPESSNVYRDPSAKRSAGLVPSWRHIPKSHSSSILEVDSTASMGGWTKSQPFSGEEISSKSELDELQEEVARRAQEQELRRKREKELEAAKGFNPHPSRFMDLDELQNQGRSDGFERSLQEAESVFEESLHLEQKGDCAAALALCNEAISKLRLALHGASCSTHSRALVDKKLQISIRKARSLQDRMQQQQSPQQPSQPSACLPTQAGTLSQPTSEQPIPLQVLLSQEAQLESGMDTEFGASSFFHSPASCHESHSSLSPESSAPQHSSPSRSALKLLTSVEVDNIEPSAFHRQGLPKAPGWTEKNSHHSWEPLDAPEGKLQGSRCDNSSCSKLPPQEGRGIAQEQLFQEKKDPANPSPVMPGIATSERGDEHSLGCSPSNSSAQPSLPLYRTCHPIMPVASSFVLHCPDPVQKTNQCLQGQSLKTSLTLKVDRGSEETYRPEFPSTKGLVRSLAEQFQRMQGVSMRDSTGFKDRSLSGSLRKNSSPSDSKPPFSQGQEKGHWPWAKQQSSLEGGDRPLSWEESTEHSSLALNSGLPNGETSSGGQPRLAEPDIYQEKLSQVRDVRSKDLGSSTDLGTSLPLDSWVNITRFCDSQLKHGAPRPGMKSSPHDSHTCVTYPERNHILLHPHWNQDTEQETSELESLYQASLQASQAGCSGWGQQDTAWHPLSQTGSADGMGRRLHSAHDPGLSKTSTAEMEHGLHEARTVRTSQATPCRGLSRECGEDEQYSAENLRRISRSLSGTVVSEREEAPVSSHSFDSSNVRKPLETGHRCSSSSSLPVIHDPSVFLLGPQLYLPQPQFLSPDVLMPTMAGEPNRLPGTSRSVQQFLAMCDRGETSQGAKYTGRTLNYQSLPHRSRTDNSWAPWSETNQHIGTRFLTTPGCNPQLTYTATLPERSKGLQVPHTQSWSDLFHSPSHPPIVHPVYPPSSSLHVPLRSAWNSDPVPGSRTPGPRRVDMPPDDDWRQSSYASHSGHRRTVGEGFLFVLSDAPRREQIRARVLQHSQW
How it was run: as §1

USP7 = USP7 (UniProt Q93009)
How it was run: as §1

USP8 = molecular target: T5, USP8 (UniProt P40818)
T5 sequence (whole entry): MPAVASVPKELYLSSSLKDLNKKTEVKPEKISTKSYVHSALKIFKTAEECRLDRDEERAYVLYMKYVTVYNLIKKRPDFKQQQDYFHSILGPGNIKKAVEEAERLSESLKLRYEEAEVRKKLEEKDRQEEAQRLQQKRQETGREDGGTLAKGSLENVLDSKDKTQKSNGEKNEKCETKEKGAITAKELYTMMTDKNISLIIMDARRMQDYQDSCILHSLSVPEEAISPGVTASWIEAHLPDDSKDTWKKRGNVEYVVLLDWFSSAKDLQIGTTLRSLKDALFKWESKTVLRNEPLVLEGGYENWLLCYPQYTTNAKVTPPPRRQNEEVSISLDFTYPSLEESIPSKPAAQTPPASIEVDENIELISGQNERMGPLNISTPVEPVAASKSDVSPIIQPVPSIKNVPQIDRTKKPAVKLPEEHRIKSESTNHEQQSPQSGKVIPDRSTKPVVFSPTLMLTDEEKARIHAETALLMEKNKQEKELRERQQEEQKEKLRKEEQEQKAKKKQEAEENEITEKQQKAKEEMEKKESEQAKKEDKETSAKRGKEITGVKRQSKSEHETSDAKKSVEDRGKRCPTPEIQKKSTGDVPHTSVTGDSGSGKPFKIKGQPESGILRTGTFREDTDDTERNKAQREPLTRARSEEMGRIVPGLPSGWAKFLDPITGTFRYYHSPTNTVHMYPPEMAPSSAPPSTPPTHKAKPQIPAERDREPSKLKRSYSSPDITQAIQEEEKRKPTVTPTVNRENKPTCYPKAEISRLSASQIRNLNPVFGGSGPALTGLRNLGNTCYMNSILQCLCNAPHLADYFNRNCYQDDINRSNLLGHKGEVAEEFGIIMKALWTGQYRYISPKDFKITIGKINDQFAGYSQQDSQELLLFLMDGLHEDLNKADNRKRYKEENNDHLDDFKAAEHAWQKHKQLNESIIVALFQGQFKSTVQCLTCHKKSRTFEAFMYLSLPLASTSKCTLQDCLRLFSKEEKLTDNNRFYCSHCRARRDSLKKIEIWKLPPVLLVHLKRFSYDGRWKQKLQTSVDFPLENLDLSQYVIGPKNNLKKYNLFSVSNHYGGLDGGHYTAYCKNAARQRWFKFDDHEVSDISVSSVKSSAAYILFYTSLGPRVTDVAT
How it was run: as §1

USP9X = USP9X (UniProt Q93008)
Sequence of USP9X (Q93008 whole entry): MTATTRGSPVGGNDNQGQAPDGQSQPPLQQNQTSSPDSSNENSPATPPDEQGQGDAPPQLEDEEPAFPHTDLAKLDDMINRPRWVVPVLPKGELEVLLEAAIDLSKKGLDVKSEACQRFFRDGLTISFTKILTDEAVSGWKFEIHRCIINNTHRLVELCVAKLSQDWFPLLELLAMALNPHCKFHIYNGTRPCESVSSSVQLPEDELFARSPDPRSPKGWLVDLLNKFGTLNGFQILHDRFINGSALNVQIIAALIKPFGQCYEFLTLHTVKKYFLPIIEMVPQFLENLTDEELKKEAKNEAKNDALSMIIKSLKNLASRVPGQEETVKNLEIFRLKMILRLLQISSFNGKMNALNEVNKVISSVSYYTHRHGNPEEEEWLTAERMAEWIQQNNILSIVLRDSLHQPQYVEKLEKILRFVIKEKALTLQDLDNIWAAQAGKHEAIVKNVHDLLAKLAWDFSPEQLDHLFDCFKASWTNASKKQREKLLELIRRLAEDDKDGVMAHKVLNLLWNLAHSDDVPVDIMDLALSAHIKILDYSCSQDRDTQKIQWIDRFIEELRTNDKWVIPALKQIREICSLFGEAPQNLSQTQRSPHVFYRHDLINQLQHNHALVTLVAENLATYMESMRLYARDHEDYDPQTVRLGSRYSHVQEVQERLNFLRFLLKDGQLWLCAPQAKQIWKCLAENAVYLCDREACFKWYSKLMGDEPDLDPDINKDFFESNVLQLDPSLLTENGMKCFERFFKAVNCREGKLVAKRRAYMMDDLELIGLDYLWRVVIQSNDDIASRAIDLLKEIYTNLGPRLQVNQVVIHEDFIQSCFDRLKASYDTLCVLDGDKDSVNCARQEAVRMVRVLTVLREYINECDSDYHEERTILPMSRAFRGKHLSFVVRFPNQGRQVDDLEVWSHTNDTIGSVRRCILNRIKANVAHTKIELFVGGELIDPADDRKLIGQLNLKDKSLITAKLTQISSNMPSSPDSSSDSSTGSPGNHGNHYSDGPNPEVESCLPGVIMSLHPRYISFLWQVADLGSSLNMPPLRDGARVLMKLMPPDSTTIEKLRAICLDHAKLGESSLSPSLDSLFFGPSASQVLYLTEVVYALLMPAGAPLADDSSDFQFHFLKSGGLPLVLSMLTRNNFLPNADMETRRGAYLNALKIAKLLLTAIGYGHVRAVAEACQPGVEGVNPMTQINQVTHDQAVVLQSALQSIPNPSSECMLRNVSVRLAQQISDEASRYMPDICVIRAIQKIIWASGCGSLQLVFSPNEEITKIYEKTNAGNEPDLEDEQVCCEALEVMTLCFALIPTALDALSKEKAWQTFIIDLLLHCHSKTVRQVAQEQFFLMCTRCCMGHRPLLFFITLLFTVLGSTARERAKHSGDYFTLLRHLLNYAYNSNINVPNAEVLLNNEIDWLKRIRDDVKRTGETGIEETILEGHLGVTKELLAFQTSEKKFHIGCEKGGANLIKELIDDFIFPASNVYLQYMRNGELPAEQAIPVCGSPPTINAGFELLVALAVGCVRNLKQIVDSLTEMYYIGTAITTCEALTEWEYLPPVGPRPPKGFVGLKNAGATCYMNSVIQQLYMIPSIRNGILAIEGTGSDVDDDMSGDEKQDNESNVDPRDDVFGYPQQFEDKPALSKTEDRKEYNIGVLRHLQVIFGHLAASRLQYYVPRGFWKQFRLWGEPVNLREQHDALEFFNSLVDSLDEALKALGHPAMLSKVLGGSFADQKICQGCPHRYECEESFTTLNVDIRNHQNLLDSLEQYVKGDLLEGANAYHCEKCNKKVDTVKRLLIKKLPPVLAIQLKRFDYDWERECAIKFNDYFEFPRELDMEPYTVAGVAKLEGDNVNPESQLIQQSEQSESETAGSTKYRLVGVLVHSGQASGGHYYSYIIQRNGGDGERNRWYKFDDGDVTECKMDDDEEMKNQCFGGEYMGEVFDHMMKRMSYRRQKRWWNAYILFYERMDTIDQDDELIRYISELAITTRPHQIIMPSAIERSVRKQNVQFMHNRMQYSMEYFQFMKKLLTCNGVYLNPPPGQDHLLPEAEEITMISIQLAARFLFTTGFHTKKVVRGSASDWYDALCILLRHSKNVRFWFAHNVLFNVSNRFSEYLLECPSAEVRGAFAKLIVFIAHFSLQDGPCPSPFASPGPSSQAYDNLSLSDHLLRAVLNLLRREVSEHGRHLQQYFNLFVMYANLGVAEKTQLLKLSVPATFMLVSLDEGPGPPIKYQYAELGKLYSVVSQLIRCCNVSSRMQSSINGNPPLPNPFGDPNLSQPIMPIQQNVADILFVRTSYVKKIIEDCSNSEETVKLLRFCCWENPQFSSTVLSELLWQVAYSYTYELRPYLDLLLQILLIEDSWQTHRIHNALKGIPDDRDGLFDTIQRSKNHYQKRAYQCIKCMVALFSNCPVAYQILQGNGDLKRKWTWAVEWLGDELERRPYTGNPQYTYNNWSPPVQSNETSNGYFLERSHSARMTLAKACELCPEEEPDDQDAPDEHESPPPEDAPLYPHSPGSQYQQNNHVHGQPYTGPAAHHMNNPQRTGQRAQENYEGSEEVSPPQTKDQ
How it was run: as §1

UniProt O00487 = molecular target: UniProt O00487
Sequence of UniProt O00487 (O00487 whole entry): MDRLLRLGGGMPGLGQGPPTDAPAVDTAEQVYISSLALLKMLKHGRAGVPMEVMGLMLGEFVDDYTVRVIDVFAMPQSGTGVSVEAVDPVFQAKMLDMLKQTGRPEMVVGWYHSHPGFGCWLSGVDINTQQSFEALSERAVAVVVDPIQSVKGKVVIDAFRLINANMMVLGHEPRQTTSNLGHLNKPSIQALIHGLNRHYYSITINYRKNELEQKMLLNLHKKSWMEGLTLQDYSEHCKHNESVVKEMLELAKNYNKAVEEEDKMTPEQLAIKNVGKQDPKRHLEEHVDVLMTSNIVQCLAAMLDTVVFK
How it was run: as §1

Measured: log2 ratio of Biotin-Ahx-Ub-VS probe labelling

O=C(CCl)N1CCC(C(O)c2ccc(F)cc2)CC1 (stereo not given)
inactive: USP42 0.365 | USP46 0.252 | USP47 -0.324 | USP48 0.00604 | USP5 0.131 | USP54 -0.000277 | USP7 -0.0695 | USP8 0.0961 | USP9X 0.23 | UniProt O00487 0.0841
